# “And” between values parts separate entries of the source, which are not always exact repeats. Equal entries are not always repeated. Compounds without any hit were thinned out: in the full panel of roughly 83,000, 20% have a hit.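 Interpretation: 100, growth as untreated; towards 0, rising growth inhibition; 0, no net growth; 0 to -100, cell death. Compounds scoring below 10 were considered active.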 The source made the active and inactive calls.
# System: MDA-MB-468 breast
# Test: NCI-60 one-dose screen, 48 h (100 = growth as untreated, 0 = no growth, -100 = all killed)
# Details: 10 µM unless noted
row,SMILES,growth
1,COC(=O)C1C2CC3c4[nH]c5cc(OC)ccc5c4CCN3CC2CC(OC2CCCCO2)C1OC (configuration not stated),95.5% (inactive)
2,Cc1csc(/N=C(N)/N=C(\N)c2cccs2)n1,120% (inactive)
3,c1csc(C2=NN3C(C2)c2ccccc2OC3c2ccncc2)c1 (configuration not stated),103% (inactive)
4,c1ccc2cc(C[n+]3ccn(CCCCCCCn4cc[n+](Cc5ccc6ccccc6c5)c4)c3)ccc2c1,-2.76% (active)
5,CS(=O)(=O)c1ccc(C(=O)N2N=C(c3ccccc3)CC2c2ccc3c(c2)OCO3)cc1 (configuration not stated),90.1% (inactive)
6,COc1ccc(-c2cn[nH]c2-c2cc(OC)c(OC)c(OC)c2)cc1OCc1ccccc1,-5.94% (active)
7,Cc1ccc(NCCNCC(C)(C)O)c2c(=O)c3ccc(Cl)cc3sc12,-28.9% (active)
8,COc1ccc(C/C(=C(\C)c2ccc(OCCN3CCCC3)cc2)c2ccc(OCCN3CCCC3)cc2)cc1,33.2% (inactive)
9,CCCCCCCC(=O)SCC/C=C/[C@@H]1CC(=O)NCc2cccc(n2)CN(Cc2ccc(Cl)cc2)CC(=O)N[C@@H](C(C)C)C(=O)O1,44.6% (inactive)
10,CC1CCC(C(C)(C)[N+](C)(C)C)CC1 (configuration not stated),120% (inactive)
11,O=C(C1=Cc2cc3ccccc3n2Cc2cnnn21)c1ccccc1,5.98% (active)
12,Cc1cn(-c2cc(NC(=O)c3cncc(C#Cc4c(N)ncc5ccc(F)cc45)c3)cc(C(F)(F)F)c2)cn1,50.8% (inactive)
13,O=C(CCCCCCSc1nc(-c2ccccc2)cc(-c2ccccc2)n1)NO,43.2% (inactive)
14,CC(C)OP(=O)(CCC(=O)c1c[nH]c2ccccc12)OC(C)C,107% (inactive)
15,C=C(C)[C@@H]1CC[C@]2(C(N)=O)CC[C@]3(C)[C@H](CC[C@@H]4[C@@]5(C)C/C(=C/c6ccco6)C(=O)C(C)(C)[C@@H]5CC[C@]43C)[C@@H]12,87.6% (inactive)
16,CCCCCCCCCCCCCCCCCCNC(=O)[C@H]1CSC(c2ccc(OC)cc2O)N1 (some centres not stated),115% (inactive)
17,Cc1cc2c(-c3nc4ccccc4n3C)c(O)c(O)cc2c(O)c1-c1c(C)cc2c(-c3nc4ccccc4n3C)c(O)c(O)cc2c1O,35.7% (inactive)
18,CCCCNC(=O)Oc1ccc(/C(=C(\C)c2ccc(Cl)cc2)c2ccc(OCCN(CC)CC)cc2)cc1,71.8% (inactive)
19,Brc1cccc(-c2cc(-c3ccc4c(c3)OC=CO4)[nH]n2)c1,33.4% (inactive)

row,SMILES,growth
1,COc1cccc(-c2nc3sccn3c2-c2ccnc(NCCNS(=O)(=O)c3cccc(F)c3)c2)c1,25.6% (inactive)
2,COc1cccc(/C=C2\CCc3ccccc3C2=O)c1,63.9% (inactive)
3,O=C1Nc2ccc3c(c2/C1=C\c1cc2c(cc1Br)OCO2)OCO3,-11.9% (active)
4,COc1ccc(/C(C)=C(\c2ccc(Cl)cc2)c2ccc(OCCN3CCCC3)cc2)cc1F,37.5% (inactive)
5,CC1(C)CC(O)CCCCCCOc2c(CN)cccc2NC(=O)c2nc(cnc2N)-c2ccc(cc2)S1(=O)=O (configuration not stated),6.87% (active)
6,C=C(C)[C@@H]1CC[C@]2(C(=O)NCCNCCN)CC[C@]3(C)[C@H](CC[C@@H]4[C@@]5(C)C/C(=C/c6ccncc6)C(=O)C(C)(C)[C@@H]5CC[C@]43C)[C@@H]12,80.3% (inactive)
7,N#C/C(=C\c1ccc(F)cc1)n1nc2cccc(F)c2n1,21.6% (inactive)
8,O=C(/C(Cl)=N/O)c1ccc(-c2ccccc2)cc1,104% (inactive)
9,O=C(O)c1cccc(N/C=C/C(=O)c2cc3cc(Br)ccc3oc2=O)c1,96.1% (inactive)
10,CCN(CC)CCCC(C)N(Cc1ccccc1)CC(O)c1ccc(Cl)cc1 (configuration not stated),91.2% (inactive) and 104% (inactive)
11,CCOC(=O)C1CC(=O)c2cc(OC)c(OC)cc2C1 (configuration not stated),84.9% (inactive)
12,COC(=O)CCC(=O)C(=O)OC,52.9% [10 mM] (inactive)
13,N=C(N)c1ccc(-c2ccc(-c3cc(Cl)cc(Cl)c3)o2)o1,-69.1% (active)
14,CN(C)c1ccc(C(c2ccccc2)c2ccc(N(C)C)cc2)cc1,103% (inactive)
15,CC(=O)CC1CCCC1c1ccc2ccccc2c1 (configuration not stated),101% (inactive)
16,Cc1ccc(/C=C(\C#N)c2cc3ccccc3n2C)cc1,23.6% (inactive)
17,Nc1nc(Nc2ccccc2SSc2ccccc2Nc2nc(N)nc(-c3ccc4ccccc4c3)n2)nc(-c2ccc3ccccc3c2)n1,103% (inactive)
18,CCN(Cc1ccc(Cl)c(Cl)c1)c1ccc2nc(N)nc(N)c2c1C,-84.2% (active)
